Only some compounds are listed: those with a hit (about 11% of all), similar ones and a draw of the others.
USP28 inh = blocks human USP28 ubiquitin-rhodamine cleavage; Q96RU2; purified USP28, Ub-rhodamine cleavage fluorescence, 30 min; inhibition, % at 25 µM; hit rate 3% among 47,000; AID 1645857
OTUD3 block = blocks human OTUD3 ubiquitin-rhodamine cleavage. Q5T2D3. hit rate 0.7% among 47,000. purified OTUD3, Ub-rhodamine fluorescence, 2 h. inhibition, % at 25 µM
USP17 inh = blocks human USP17 ubiquitin-rhodamine cleavage | A8MUK1 | purified USP17, Ub-rhodamine cleavage fluorescence, 3 h | inhibition, % at 50 µM | hit rate 6.5% among 47,000 | AID 1645855
Target sequence (A8MUK1 whole entry, looked up): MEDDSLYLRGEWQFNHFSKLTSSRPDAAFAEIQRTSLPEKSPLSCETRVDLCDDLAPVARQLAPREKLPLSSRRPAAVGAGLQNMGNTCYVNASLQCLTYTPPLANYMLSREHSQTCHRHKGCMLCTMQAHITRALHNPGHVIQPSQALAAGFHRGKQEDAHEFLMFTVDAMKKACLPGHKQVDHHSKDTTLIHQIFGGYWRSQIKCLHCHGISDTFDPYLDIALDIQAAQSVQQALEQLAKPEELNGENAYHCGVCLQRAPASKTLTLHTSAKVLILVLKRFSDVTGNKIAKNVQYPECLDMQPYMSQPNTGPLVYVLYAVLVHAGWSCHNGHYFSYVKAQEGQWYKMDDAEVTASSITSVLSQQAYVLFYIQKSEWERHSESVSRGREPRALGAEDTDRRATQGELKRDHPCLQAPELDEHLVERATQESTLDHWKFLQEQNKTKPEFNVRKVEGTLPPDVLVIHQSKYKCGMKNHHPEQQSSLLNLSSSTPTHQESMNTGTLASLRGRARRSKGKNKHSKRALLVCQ
USP30 block = blocks human USP30 ubiquitin-rhodamine cleavage | Q70CQ3 | purified USP30, Ub-rhodamine cleavage fluorescence | inhibition, % at 25 µM | hit rate 5.3% among 47,000
The depositor's hits bear a star; i = inactive; . = no result shown. Rule as the data show it: active = inhibition above about 30%; inactive = the rest.

SMILES	USP28 inh	OTUD3 block	USP17 inh	USP30 block
Cc1nccc(N2CCC(c3c(C(=O)N(C)C)sc4nccnc34)CC2)n1	7.7	14.0	8.0	30.4*
COc1ccc(C(=O)Nc2cccn3c(C)nnc23)cc1F	-23.4	-1.9	-9.1	-34.4
CCc1cc2cc3c(cc2nc1SCC(=O)N1CC(=O)Nc2ccccc21)OCO3	7.7	14.8	35.2*	-18.4
CC1CC(C)CN(C(=O)CCc2nnc3ccc(N4CCCC4)nn23)C1 (stereo not drawn)	7.1	8.7	17.9	31.0*
COc1ccccc1Cc1nc(-c2cn(-c3cccc(F)c3)nn2)no1	19.5	13.4	13.1	33.5*
Cc1cc(C)c(C(=O)CSc2nnc(-c3cccnc3)n2C)cc1C	-2.0	3.7	0.1	2.0
O=C(NC1CCN(Cc2ccccc2)CC1)c1cc(-c2cccnc2)n[nH]1	.	-1.6	-5.1	.
O=C(CCn1c(=O)c2ccccc2n(Cc2cccc(Cl)c2)c1=O)NCc1ccccc1Cl	-2.8	10.9	12.3	20.8
O=C(NCc1ccc2c(c1)OCO2)c1[nH]nc2c1COc1ccccc1-2	31.1*	1.1	60.1*	39.5*
Cc1cc(C)c(NC(=O)CCC(=O)N2CCSc3ccccc32)c(C)c1	-33.6	-28.3	-45.6	-171.3
COCCOc1cccc(CN2CCCC(c3nnc4n3CCNCC4)C2)c1 (stereo not drawn)	-1.5	4.4	6.3	1.5
CC(=O)N1CCCC(c2ccnc(Nc3ccc(C)cn3)n2)C1 (stereo not drawn)	1.7	2.3	2.3	15.3
CC(C)c1cccc(OCCOCCN2CCNCC2)c1	48.0*	8.5	8.2	20.5
CC(=O)Nc1ccc(S(=O)(=O)Nc2ccc(OCc3ccccc3)cc2)cc1	20.6	3.5	18.7	27.5
Cc1cc(C)cc(NC(=O)CNC(c2ccccc2)c2ccccc2)c1	18.6	14.9	16.0	8.3
O=C(NC1CCCC1)C(c1ccncc1)N(Cc1ccc(F)cc1)C(=O)c1ccc(-c2ccccc2)[nH]1 (stereo not drawn)	-8.7	-14.4	-8.7	-50.3
COc1cccc(-c2cc(C(=O)Nc3cccc(C)c3)[nH]n2)c1	-14.8	-9.7	2.9	-18.5
Cc1c(C(=O)NCCCN2CCOCC2)oc2ccc3c(c12)C(=O)CC(C)(c1ccc(Cl)cc1)O3 (stereo not drawn)	41.6*	4.1	9.8	18.7
CC(=O)Nc1ccc(S(=O)(=O)N(C)c2ccc(OCC(=O)Nc3cccc(C)c3C)cc2)cc1	-9.1	-26.4	-24.0	-10.7
COc1ccc(NC(=O)Cc2nc(-c3cccc(Cl)c3)no2)cc1	-20.9	-19.0	-24.1	-29.3
N#Cc1ccccc1OCc1csc(-c2ccccc2)n1	65.5*	-2.6	-10.4	10.4
O=C1NCc2c1c1c3ccccc3[nH]c1c1[nH]c3ccccc3c21	19.5	-0.7	51.1*	37.3*
CCc1ccccc1Nc1cc(C(=O)NC2CCCC2)c2ccccc2n1	-4.0	-0.4	-4.5	-32.8
CCN1[C@H]2CCN(Cc3ccccn3)CC[C@@H]2Oc2ccccc2S1(=O)=O	-75.0	-43.2	-68.1	-192.0
Cc1nc2c(c3c1[nH]c1ccccc13)C(=O)CC(C)(C)C2	-65.2	-41.2	-57.2	-128.0
COc1cccc(-n2ccn3cc(-c4ccccc4)nc3c2=O)c1	-19.3	-5.9	33.4*	-59.0

High-throughput results: PubChem BioAssay, Buhrlage Lab, Dana-Farber Cancer Institute and Novartis Institutes for BioMedical Research (Cambridge, Mass)
